Drawing on ChEMBL document CHEMBL4513160, “CO-ADD screening of MMV (CH) - Small Polar Library”, this text covers Inhibition for 68 compounds.

Among all 23,000 compounds or so, about 30 (0.1%) showed an effect of 50% or more. The sample as a whole holds a higher share of strong results than the screen did. Entries with a potency or affinity are not part of this list.

This assay has as its system Pseudomonas aeruginosa. The following applies: Concentration 300 ug.mL-1; ASSAY_TEST Inhibition of Bacterial Growth; detection method Absorption (OD600); MEDIA CAMHB; plate type 384well; NBS; CORNING #3640; time 18 hr.
For `N[C@H]1CCCNC1=O`, the Inhibition is 19.57%.

Consider `CCc1nc(CNC(=O)C2CCCO2)cs1` (stereo not drawn), for which the Inhibition was found to be 6.65%.

Turning to `CCS(=O)(=O)NC1CCN(C(=O)c2cccc(F)c2)C1` (stereo not drawn), the Inhibition is listed as 13%. Next, `Cc1noc(CN(C)CCC2CCOCC2)n1`: -10.62%; `O=C(NCc1ccc2c(c1)OCCCO2)c1cscn1`: 14.64%. `NC1CC(=O)Nc2ccccc21` (stereo not drawn): the Inhibition is on record as 18.18%.

On to `CC(C)C[C@@H](N)C(=O)NCc1ccc2nsnc2c1`, for which the Inhibition was 6.42%. With `CC(C)C(=O)NC1CCCNC1` (stereo not drawn), the Inhibition is -0.49%. Regarding `N#Cc1ccc(NCc2ccccc2F)nc1`, the Inhibition was found to be 16.68%. Next, `Cn1cnnc1CCNC(=O)c1cc(Cl)c(Cl)n1C`: 15.17%. Next, `COCCC(=O)c1ccc(F)cc1`: 19.26%; `CCN1CCCC1CNC(=O)c1c[nH]nn1` (stereo not drawn): 16.01%. The same measure for `Cc1cc(C)cc(NC(=O)CNCCCO)c1`: 5.1%; for `NC1CCCc2c(F)cccc21` (stereo not drawn): 23.88%; for `Fc1ccc2nc(N3CCCNCC3)oc2c1F`: 33.45%. `Cc1n[nH]c(C)c1NC(=O)C(C)CN` (stereo not drawn): the Inhibition was 18.11%. For `CN(Cc1ccc2c(c1)OCO2)C(=O)c1cncs1`, the Inhibition was determined as 25.32%. The same measure for `COC(=O)c1ccc(=O)n(CC(=O)NCCC(C)C)c1`: 4.64%; for `O=C(NCCOc1ncccc1Cl)c1cscn1`: 13.9%. The same measure for `COc1ccc(CN2C[C@H](O)[C@@H](N(C)C)C2)c(C)c1C`: 27.33%.

As to `Cc1cc(C(=O)N2C[C@H](C3CC3)[C@@H](N)C2)ccc1O`, the Inhibition amounted to 1.32%. The same measure for `CC1CCN(CCNC(=O)c2cnccn2)CC1`: -12.84%. On to `CNCCN1CCOC(C)(C)C1`, for which the Inhibition was found to be 9.7%. Next, `NS(=O)(=O)c1ccc(NC(=O)Cn2ccnc2)cc1`: 5.95%.

For the compound `Cc1cc(C(=O)O)cc(N2C[C@H](C3CC3)[C@@H](N)C2)n1`, the Inhibition was -2.3%. `CC(SCCN1CCOCC1)C(=O)N(C)C(C)C` (stereo not drawn): the Inhibition is reported as 5.48%. Regarding `N#Cc1ccc(Br)o1`, the Inhibition was 8.03%. On to `Cc1cccc(C)c1-n1nnnc1SCC(N)=O`, for which the Inhibition turned out to be 21.56%. The same measure for `CNC(=O)C1CCN(CCCOc2ccccc2)CC1`: 24.15%. Turning to `CCCNC(=O)CCNC(=O)NCC`, the Inhibition is reported as 0.02%. Next, `CCc1ccc(C(=O)NC2CNC[C@@H]2OC)o1` (stereo partly drawn): 36.32%. The same measure for `NCC1(CCO)CCOC1` (stereo not drawn): 6.83%; for `COc1cccc(-c2ccc(CNS(N)(=O)=O)cc2)c1`: 23.3%. The same measure for `O=C(NCC1CCNCC1)c1ccncc1`: 12.69%; for `CCN(CCn1cccn1)C(=O)CNC(=O)N(C)C`: -8.78%; for `CCN(c1ccccc1)S(N)(=O)=O`: 5.95%. As for `COc1c(C)cnc(CNC(=O)CSC)c1C`, the Inhibition is recorded as 1.37%. The same measure for `CN1CCC(NC(=O)CSCc2cccs2)CC1`: 12.03%; for `CNC(=O)NC1CN(C(=O)OC(C)(C)C)C1`: -6.26%. Next, `CN(C)CCCOc1cccc(CN2CC(O)C2)c1`: 2%; `OC1(CNCc2ccccn2)CCc2ccccc21` (stereo not drawn): 24.9%. The same measure for `Cc1c(Cl)cccc1C(=O)NC(C)c1nnnn1C` (stereo not drawn): 8.95%; for `Cc1cc(N(C)C)n2nccc2n1`: -18.53%. Take `CCN(CC)C(=O)COc1ccc(C(C)=O)c(F)c1`: the Inhibition amounted to 4.67%.

For the compound `COc1cn(C)c(C(=O)NCc2ccco2)cc1=O`, the Inhibition is on record as 21.6%. The same measure for `CC(=O)c1ccc(CNc2nccnc2C#N)nc1C`: 14.58%; for `Cc1nc(C2CCN(C(=O)c3cn[nH]c3)CC2)no1`: -1.22%.

`NC1CCC(NC(=O)c2ccnc(C3CC3)n2)CC1` (stereo not drawn): the Inhibition amounted to 4.44%. With `CN1CCC(CCNS(C)(=O)=O)CC1`, the Inhibition is -4.45%. As to `CCCc1noc(C(C)Nc2cccc(C(N)=O)c2)n1` (stereo not drawn), the Inhibition is 24.66%.

In the case of `O=S1(=O)CCC(NCc2csc(-c3ccccn3)n2)C1` (stereo not drawn), the Inhibition is 17.32%. The same measure for `CCC1CN(Cc2ccnc(N)c2)CCO1` (stereo not drawn): 4.62%. Next, `COCCNC(=O)CNC(=O)c1cc(C)cc(C)c1Br`: 7.79%; `CNCCCNC(=O)CCc1ccsc1`: -24.67%; `CCC(C)NC(=O)NCc1ccc(-n2ccnc2)nc1` (stereo not drawn): 14.1%.

Regarding `CN1CCN(C(=O)C2COc3ccccc3O2)CC1=O` (stereo not drawn), the Inhibition stood at 3.72%. Next, `Cc1ccccc1CNc1nnc(CO)s1`: 26.98%; `CC1(CO)COCCN1Cc1ccccc1` (stereo not drawn): 11.96%; `Cc1cccc(C(=O)Nc2nnn(C)n2)c1`: 2.82%. Next, `Cc1n[nH]c(C)c1S(=O)(=O)N1CCN(C)CC1`: 33.93%; `CCNC(=O)Nc1c[nH]nc1C1CCCNC1` (stereo not drawn): 15.62%; `NS(=O)(=O)NCC1CCCN(CCC2CCCC2)C1` (stereo not drawn): 13.03%.

On to `Cc1nc(CN2CCC(O)(CN3CCCC3)CC2)c[nH]1`, for which the Inhibition amounted to 20.39%. As to `O=C(C1CCCO1)N1CCN(c2cc(Br)ccn2)CC1` (stereo not drawn), the Inhibition is on record as 3.3%. The same measure for `c1ccc(-c2nc3c([nH]2)CCNC3)cc1`: 7.84%; for `CNC(=O)CN1CCCC(CO)(CC=C(C)C)C1` (stereo not drawn): 20.92%. For the compound `N#Cc1ccc(CN2CCC3(CCC3O)CC2)cc1` (stereo not drawn), the Inhibition came to 20.3%. Next, `Cc1ocnc1C(=O)NCCNC(=O)c1cccnc1`: 1.53%.
